{"source": "paper PMC4336329", "about": "(PLoS ONE, 2015)", "note": "Among all 310,000 compounds or so, about 14,000 (4.5%) showed an effect of 50% or more. The effect is printed as a negative number. Shown is part of a subset that was picked to be rich in strong results.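 Also: peak tail current of the secondary pulse compared with the same well before compound.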"}
{"biological_target": "human ether-à-go-go-related gene (hERG) potassium channel (human, UniProt Q12809)", "sequence (Q12809 whole entry, looked up)": "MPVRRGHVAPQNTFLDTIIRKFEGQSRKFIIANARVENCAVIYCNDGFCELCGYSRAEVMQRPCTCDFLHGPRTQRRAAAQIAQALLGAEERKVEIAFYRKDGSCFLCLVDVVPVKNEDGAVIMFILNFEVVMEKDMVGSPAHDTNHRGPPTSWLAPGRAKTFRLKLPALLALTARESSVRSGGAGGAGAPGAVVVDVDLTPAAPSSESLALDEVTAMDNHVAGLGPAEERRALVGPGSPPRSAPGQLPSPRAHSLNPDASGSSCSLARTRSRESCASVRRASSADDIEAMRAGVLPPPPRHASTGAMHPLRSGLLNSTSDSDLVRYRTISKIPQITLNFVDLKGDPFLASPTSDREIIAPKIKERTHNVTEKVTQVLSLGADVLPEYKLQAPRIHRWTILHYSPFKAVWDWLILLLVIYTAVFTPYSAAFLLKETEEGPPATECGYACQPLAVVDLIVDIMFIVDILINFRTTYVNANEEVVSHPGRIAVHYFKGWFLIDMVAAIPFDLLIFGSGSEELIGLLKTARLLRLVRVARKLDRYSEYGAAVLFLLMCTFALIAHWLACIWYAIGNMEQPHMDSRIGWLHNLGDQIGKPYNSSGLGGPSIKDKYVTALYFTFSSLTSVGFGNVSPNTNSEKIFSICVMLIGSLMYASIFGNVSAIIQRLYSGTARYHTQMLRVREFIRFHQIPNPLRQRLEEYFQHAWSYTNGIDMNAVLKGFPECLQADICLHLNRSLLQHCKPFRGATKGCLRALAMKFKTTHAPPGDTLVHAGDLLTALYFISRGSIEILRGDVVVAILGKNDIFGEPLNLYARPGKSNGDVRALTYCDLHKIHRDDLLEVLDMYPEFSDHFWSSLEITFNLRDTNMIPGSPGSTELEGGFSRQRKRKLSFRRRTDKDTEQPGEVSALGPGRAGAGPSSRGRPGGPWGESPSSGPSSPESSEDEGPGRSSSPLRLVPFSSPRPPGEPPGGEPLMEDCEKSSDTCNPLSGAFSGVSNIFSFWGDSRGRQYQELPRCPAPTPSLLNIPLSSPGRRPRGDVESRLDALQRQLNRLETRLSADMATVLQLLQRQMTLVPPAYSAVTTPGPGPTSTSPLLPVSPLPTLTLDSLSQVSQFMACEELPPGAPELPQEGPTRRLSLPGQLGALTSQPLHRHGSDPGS", "assay": "primary screen, population patch clamp on CHO cells stably expressing hERG; higher = less effect of the substance", "units": {"hERG current change (%, negative = inhibition) at 10uM": "%"}}
{"smiles": "C=CCNC(=O)/C(=C\\c1ccc([N+](=O)[O-])cc1)NC(C)=O", "hERG current change (%, negative = inhibition) at 10uM": 2.33}
{"smiles": "CCCc1cc(C(=O)N2CCCC(N3CCN(c4ccccc4C)CC3)C2)n(C)n1", "note": "(stereo not shown)", "hERG current change (%, negative = inhibition) at 10uM": -35.8}
{"smiles": "CCOc1ccccc1CN1CCN(Cc2nc3c(s2)CCCC3)CC1CCO", "note": "(stereo not shown)", "hERG current change (%, negative = inhibition) at 10uM": -67.9}
{"smiles": "O=S(=O)(NCC(c1cccnc1)N1CCN(c2ccccc2)CC1)c1cccs1", "note": "(stereo not shown)", "hERG current change (%, negative = inhibition) at 10uM": -60.4}
{"smiles": "CN(C)CCN(C(=O)c1ccc2ccccc2c1)c1nc2ccc(Br)cc2s1.Cl", "hERG current change (%, negative = inhibition) at 10uM": 13.2}
{"smiles": "CC(=O)Nc1sc2c(c1C(=O)N1CCOCC1)CCCCC2", "hERG current change (%, negative = inhibition) at 10uM": 17.9}
{"smiles": "Cc1ccc(/C=C/C(=O)NCCCN2CCN(CCCNC(=O)/C=C/c3ccc(C)cc3)CC2)cc1", "hERG current change (%, negative = inhibition) at 10uM": -0.473}
{"smiles": "CCCc1n[nH]c(=O)c2c1nnn2Cc1ccccc1", "hERG current change (%, negative = inhibition) at 10uM": 4.86}
{"smiles": "CCOc1ccc(C(=S)N2CCOCC2)cc1", "hERG current change (%, negative = inhibition) at 10uM": -13.2}
{"smiles": "O=c1c2ccccc2[nH]c(=S)n1CCCN1CCN(c2ccccc2)CC1", "hERG current change (%, negative = inhibition) at 10uM": -19.7}
{"smiles": "CCN(CC)c1ccc(CNCCc2ccccc2F)cc1.Cl", "hERG current change (%, negative = inhibition) at 10uM": -5.46}
{"smiles": "CCOc1ccc(C(=O)N/N=C(\\c2ccccc2)c2ccccn2)cc1", "hERG current change (%, negative = inhibition) at 10uM": -27}
{"smiles": "O=C(CCc1nc(-c2ccccc2F)no1)NCCN1CCN(Cc2ccccc2)CC1", "hERG current change (%, negative = inhibition) at 10uM": -43.2}
{"smiles": "Fc1ccc(-c2noc(C3CCN(Cc4cccnc4)CC3)n2)cc1", "hERG current change (%, negative = inhibition) at 10uM": -51.5}
{"smiles": "Cc1ccc(NC(=O)c2cc([N+](=O)[O-])ccc2Cl)c(O)c1", "hERG current change (%, negative = inhibition) at 10uM": -4.12}
{"smiles": "COc1ccc(C(=O)CCN2CCCC(C)C2)cc1.Cl", "note": "(stereo not shown)", "hERG current change (%, negative = inhibition) at 10uM": -26.2}
{"smiles": "O=c1[nH]c(/C=C\\c2cccs2)nc(O)c1[N+](=O)[O-]", "hERG current change (%, negative = inhibition) at 10uM": -4.76}
{"smiles": "O=C(CCS(=O)CCC(=O)NCc1ccccc1)NCc1ccccc1", "hERG current change (%, negative = inhibition) at 10uM": 17.7}
{"smiles": "Cc1cccc(N2CC(C)Cn3c2nc2c3c(=O)[nH]c(=O)n2C)c1", "note": "(stereo not shown)", "hERG current change (%, negative = inhibition) at 10uM": -0.757}
{"smiles": "COc1ccccc1Nc1nc(NCc2ccco2)c2ccccc2n1.Cl", "hERG current change (%, negative = inhibition) at 10uM": -20.3}
{"smiles": "COc1ccc(C(=O)N2CCC(C(=O)c3ccc(F)cc3)CC2)cc1", "hERG current change (%, negative = inhibition) at 10uM": -70.2}
{"smiles": "CCn1cc([N+](=O)[O-])c(C(=O)Nc2ccc3c(c2)OCCO3)n1", "hERG current change (%, negative = inhibition) at 10uM": -9.69}
{"smiles": "CCC(C)Nc1nc2c(c(=O)n(C)c(=O)n2C)n1Cc1ccc(Cl)cc1", "note": "(stereo not shown)", "hERG current change (%, negative = inhibition) at 10uM": -7.45}
{"smiles": "CCOC(=O)c1c(NC(=O)Cn2nc(C(F)(F)F)cc2C)sc2c1CCC2", "hERG current change (%, negative = inhibition) at 10uM": -4.65}
{"smiles": "COc1ccccc1N1CCN(C(=O)c2cc(-c3ccccc3)on2)CC1", "hERG current change (%, negative = inhibition) at 10uM": 8.22}
{"smiles": "CN(CCOc1ccc(Cl)cc1)C(=O)Cc1ccc(S(=O)(=O)N2CCOCC2)s1", "hERG current change (%, negative = inhibition) at 10uM": -73.1}
{"smiles": "Cc1ccc2nc(SCC(=O)NCc3ccco3)nc(=O)n2c1", "hERG current change (%, negative = inhibition) at 10uM": 8.08}
{"smiles": "OCC1(CC2CCCCO2)CCN(Cc2nc3ccccc3[nH]2)CC1", "note": "(stereo not shown)", "hERG current change (%, negative = inhibition) at 10uM": 18}
{"smiles": "OC(CNCc1ccco1)Cn1c2ccccc2c2ccccc21", "note": "(stereo not shown)", "hERG current change (%, negative = inhibition) at 10uM": -58.4}
{"smiles": "O=C(c1ccc(-n2cncn2)c([N+](=O)[O-])c1)N1CCN(S(=O)(=O)c2cccc(F)c2)CC1", "hERG current change (%, negative = inhibition) at 10uM": -71.9}
{"smiles": "COc1ccc(C(=O)N(Cc2nc(-c3ccc(C)cc3)no2)C(C)C)cc1OC", "hERG current change (%, negative = inhibition) at 10uM": -31.4}
{"smiles": "N#CC1=C(N)N(c2ccccc2Sc2ccccc2)C(=O)C1", "hERG current change (%, negative = inhibition) at 10uM": 3.4}
{"smiles": "COc1ccc(C(NC(=O)c2cccnc2)c2cc(Cl)c3cccnc3c2O)cc1OC", "note": "(stereo not shown)", "hERG current change (%, negative = inhibition) at 10uM": 10.5}
{"smiles": "NC1=NC(=O)/C(=C\\c2ccco2)S1", "hERG current change (%, negative = inhibition) at 10uM": 19.2}
{"smiles": "COc1cc(NC(=O)COC(=O)CO/N=C(\\C)c2ccc3c(c2)OCO3)cc(OC)c1", "hERG current change (%, negative = inhibition) at 10uM": 14.6}
{"smiles": "CCCCn1c(SCC(=O)N2CCC(C)CC2)nc2ccsc2c1=O", "hERG current change (%, negative = inhibition) at 10uM": -70.7}
{"smiles": "COCCOC(=O)C(C#N)c1nc2ccccc2nc1N1CCN(Cc2ccccc2)CC1", "note": "(stereo not shown)", "hERG current change (%, negative = inhibition) at 10uM": -64.3}
{"smiles": "CCNC(=S)N1CCN(CC(=O)Nc2ccc(Br)cc2)CC1", "hERG current change (%, negative = inhibition) at 10uM": -61.4}
{"smiles": "Cc1ccc(C(=O)NC2CC(=O)N(c3ccc4c(c3)OCCO4)C2)cc1[N+](=O)[O-]", "note": "(stereo not shown)", "hERG current change (%, negative = inhibition) at 10uM": 14.6}
{"smiles": "O=[N+]([O-])c1ccc(Sc2ccccc2)nc1", "hERG current change (%, negative = inhibition) at 10uM": 8.82}
{"smiles": "COc1ccc(CNC(=O)C2CCN(c3nccs3)CC2)cc1", "hERG current change (%, negative = inhibition) at 10uM": -31.8}
{"smiles": "OC1(c2ccccc2F)CCN(Cc2nnnn2Cc2ccc(F)cc2)CC1", "hERG current change (%, negative = inhibition) at 10uM": 8.52}
{"smiles": "CC(C)(C)c1ccc(-c2nnc(SCC(=O)c3ccc4c(c3)OCCO4)o2)cc1", "hERG current change (%, negative = inhibition) at 10uM": 12.3}
